Source: PubChem BioAssay (several laboratories)
Shn3 3UTR inh = inhibitors of Schnurri-3 3'UTR reporter in osteoblasts. Clone20 osteoblast Shn3 3'UTR firefly luciferase, 24 h. 360,000 compounds, 0.52% hits. inhibition, % at 12.5 µM;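 active = mean inhibition of at least 75% with every replicate also reaching 75%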;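 note: 0% = median of neutral control wells and 100% = pilot-screen positive control compound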
CF NFkB block = inhibitors of cystic fibrosis induced NF-kB. KKLEB NF-kB-GFP reporter, PAF-induced, GFP fluorescence overnight. inhibition, % at 5 µM. 360,000 compounds, 0.86% hits;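 active = at least 50% inhibition at 5 µM, scaled per plate between neutral and stimulator controls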;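 note: PAF is a Pseudomonas aeruginosa culture filtrate used as stimulus; plate controls were PAF-stimulated DMSO wells for no effect and unstimulated DMSO wells for full effect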
EBV LMP1 NFkB = inhibitors of Epstein-Barr LMP1-induced NF-kappaB reporter; 350,000 compounds, 0.69% hits; LMP1-induced NF-kappaB luciferase reporter cells, luminescence; inhibition, % at 12.5 µM; in the data active = inhibition above about 41%;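 note: 0% = neutral control wells and 100% = reference inhibitor control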
HIF-2a inh = HIF-2a inhibition; 786-0 RCC cells HIF-2a reporter, luciferase luminescence, overnight; inhibition, % at 18.8 µM; 360,000 compounds, 0.72% hits;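 active = inhibition of the luminescence signal of 40% or more relative to plate controls, in a single-dose primary screen at 18.75 µM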
KKLEB tox = CF airway cell cytotoxicity counter-screen. KKLEB CF airway cells viability, ATPlite luminescence, overnight; stronger effect = lower value; cells stimulated with P. aeruginosa culture filtrate. AID 602141. 360,000 compounds, 0.36% hits. activity change (cytotoxicity), % at 5 µM;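 active = corrected activity change at or below -50% at 5 µM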
Peg3 prom inh = inhibitors of Peg3 promoter. 360,000 compounds, 1.7% hits. HeLa PEG-Prom luciferase reporter, luminescence, overnight. AID 588405. inhibition, % at 20 µM;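 active = inhibition of at least 50% at 20 µM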
An asterisk follows results filed as active; nt = no result shown. Sampled rows, rich in hits. Any-hit rate of the full collection: about 2.9%.

SMILES | Shn3 3UTR inh | CF NFkB block | EBV LMP1 NFkB | HIF-2a inh | KKLEB tox | Peg3 prom inh
Cc1nn(C)c(C)c1NC(=O)CSc1nc(-c2ccccc2Cl)nc2c1cnn2-c1ccccc1 | 8 | 29 | -22 | 18 | -12 | 65*
Cc1ccc(-n2nnnc2SCC(=O)Nc2ccc3c(c2)OCCO3)cc1C | -6 | -2 | -1 | -49 | 4 | -13
Cc1ccccc1N1CCN(C2CCCN(C(=O)c3cnsn3)C2)CC1 (centres undefined) | 15 | 6 | 1 | -18 | -9 | -16
COc1cc(/C=N/NC(=O)CCn2cnc(-c3ccccc3)c2-c2ccccc2)ccc1O | -4 | -8 | 15 | 20 | 4 | 53*
CC(=O)OCC(=O)Nc1ccccc1C | 6 | -12 | -6 | 7 | 9 | 8
CCc1ccc(S(=O)(=O)/N=C2\C=C(Nc3ccc(O)cc3)C(=O)c3ccccc32)cc1 | 95* | 99* | 90* | 69* | -88* | 104*
NC(Cc1ccc(F)cc1)c1csc(Nc2cc(NCc3ccco3)ncn2)n1 (centres undefined) | 0 | 23 | nt | 14 | -21 | 70*
O=C(O)c1ccc(NC(=S)NC(=O)c2ccc3ccccc3c2)cc1 | -14 | 5 | -19 | -142 | 0 | -173
Cc1ccnc(NC(=O)c2ccc(C(=O)c3ccccc3)cc2)c1 | -14 | -25 | 50* | 18 | -6 | -13
CCOc1cc([C@@H]2C[C@H]3CN(c4ccccc4)C(=O)[C@]34CCCN24)ccc1OC | 41 | 5 | -10 | 2 | 8 | 98*
O=[N+]([O-])c1ccc(/C=N/Nc2nc(-c3ccccc3)c3cc(Br)ccc3n2)o1 | 13 | -22 | 17 | 5 | 3 | 62*
c1ccc(COc2ncnc3c2ncn3CCCNCC(c2ccccc2)c2ccccc2)cc1 | 30 | 21 | -60 | 14 | -17 | 100*
Fc1ccc(COc2ccc(C(=S)N3CCCC3)cc2)cc1 | -40 | -2 | -14 | -222 | -5 | -148
CCCCC(=O)Nc1ccc(C(N)=O)cc1 | 22 | 8 | 2 | -17 | 0 | -23
CC(=O)Nc1ccc(NC(=O)c2cc(-c3cc(C)c(C)cc3O)n[nH]2)cc1 | -3 | 10 | 0 | -15 | -3 | -20
CC(C)N=c1scc(-c2ccco2)n1/N=C/c1ccc(O)c(O)c1 | 94* | 2 | -48 | -172 | -14 | -220
Cc1cccc(NC(=O)c2nc[nH]c2C(=O)NCCN(CCNC(=O)c2[nH]cnc2C(=O)Nc2cccc(C)c2)CCNC(=O)c2[nH]cnc2C(=O)Nc2cccc(C)c2)c1 | -23 | 7 | -29 | 0 | -21 | 48
COc1ccc(/C=C\C(=O)O[C@@H]2C(O)C(O[C@@H]3OC(C)[C@H](O[C@@H]4OCC(O[C@H]5O[C@H](CO)[C@@H](O)C(O)C5O)C(O)C4O)C(O)C3O)[C@H](OC(=O)[C@]34CCC(C)(C)C[C@@H]3C3=CCC5[C@@]6(C)CC(O)C(O[C@@H]7OC(CO)C(O)[C@H](O)[C@H]7O)[C@@](C)(C(=O)O)C6CC[C@@]5(C)[C@]3(CO)CC4)O[C@H]2C)cc1 (some centres undefined) | -1 | -58 | -79 | 34 | 8 | 51*
CC1(C)CC(CC(=O)O)(c2ccc(F)cc2)CCO1 (centres undefined) | 5 | -18 | 4 | 7 | 7 | 9
COc1ccc([C@@]23Oc4cc(OC)cc(OC)c4[C@]2(O)[C@H](O)[C@H](C(=O)N(C)C)[C@H]3c2ccccc2)cc1 | 91* | 60* | 82* | 56* | 2 | 97*
CCN(CC)c1ccc(/C=N/NC(=O)c2ccco2)c(O)c1 | 70 | -23 | 69* | -298 | -2 | -93
CC(=O)c1cccc(NS(=O)(=O)c2ccc(-c3cnc(C4CC4)o3)cc2)c1 | 85* | 14 | 35 | 21 | -12 | 47
COc1ccc(CCNC(=O)CCNC(=O)c2ccccc2Cl)cc1 | -7 | 3 | -2 | 12 | 3 | 5
Cc1ccc(C(=O)Nc2nc(-c3ccccn3)cs2)o1 | 34 | 11 | 20 | -78 | 1 | -12
COc1ccccc1CNc1nc(NCc2ccccc2OC)c2sccc2n1 | 87* | 7 | nt | 17 | -11 | 58*
Cc1cc(C(=O)c2ccccc2)c(NC(=O)CN2CCOCC2)s1 | 21 | 1 | 2 | 20 | 2 | 8
O=[N+]([O-])c1cc(-c2csc(NCCc3nc4cc(Cl)c(Cl)cc4n3CCCO)n2)ccc1Cl | -28 | -16 | -4 | 3 | -22 | 92*
Cc1ccc(S(=O)(=O)Oc2ccccc2/C=N/NC(=O)c2nn(C)cc2[N+](=O)[O-])cc1 | -8 | 5 | 5 | -3 | -7 | -4
O=C(Cn1cc(C(F)(F)F)cc(Cl)c1=O)NCc1ccccc1 | -42 | 7 | -35 | -162 | -7 | -155
O=C(/C=C/NNC(=O)c1ccccc1)c1ccc([N+](=O)[O-])cc1 | 34 | -20 | 17 | -11 | -3 | 47
